# According to publication PMC7862700, “An all-to-all approach to the identification of sequence-specific readers for epigenetic DNA modifications on cytosine”:
# Assays:
# Experiment in all cases: DAPPL (digital affinity profiling via proximity ligation, sequencing); 10 mM Tris-HCl pH 7.5, 50 mM NaCl, 1 mM DTT, 4% glycerol, room temperature, 30 min; GST-TFs on glutathione beads, 16-mer random dsDNA library, 0.1% formaldehyde crosslink after washing; high values mean tight binding
# Conditions in all cases: protein: recombinant; tags: N-terminal GST; dsDNA, one strand shown
# ERF = target: T1, ERF (Homo sapiens, UniProt P50548 1-548)
# T1 sequence: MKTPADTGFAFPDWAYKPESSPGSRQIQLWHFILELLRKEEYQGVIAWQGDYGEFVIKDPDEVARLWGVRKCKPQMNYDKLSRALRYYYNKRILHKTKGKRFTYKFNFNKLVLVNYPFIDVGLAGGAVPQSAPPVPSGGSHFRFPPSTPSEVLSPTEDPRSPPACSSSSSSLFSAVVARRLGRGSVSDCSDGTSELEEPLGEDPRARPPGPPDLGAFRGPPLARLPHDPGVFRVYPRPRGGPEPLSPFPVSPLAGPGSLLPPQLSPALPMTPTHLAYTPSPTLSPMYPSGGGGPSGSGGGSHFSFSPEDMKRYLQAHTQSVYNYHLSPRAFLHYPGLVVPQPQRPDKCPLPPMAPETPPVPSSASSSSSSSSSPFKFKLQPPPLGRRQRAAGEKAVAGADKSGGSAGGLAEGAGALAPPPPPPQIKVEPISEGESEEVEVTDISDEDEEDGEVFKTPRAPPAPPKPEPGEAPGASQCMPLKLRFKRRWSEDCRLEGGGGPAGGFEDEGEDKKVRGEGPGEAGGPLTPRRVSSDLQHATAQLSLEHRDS
# Method in brief: (§1)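 Pools of DNA-barcoded human transcription factors, expressed in yeast as GST fusions on glutathione beads and combined with a tag-only sample, were incubated with 200 nmole of a 16-mer random double-stranded DNA library. Incubation took 30 min at room temperature in Tris/NaCl/DTT/glycerol buffer and was followed by washing, 0.1% formaldehyde crosslinking, proximity ligation (BsaI/T4 ligase, 1 h, 37 °C), PCR amplification and sequencing on an Illumina NextSeq500. Binding signal is the ratio of a hexamer's read frequency for a factor to its frequency for the tag-only sample.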
# ETV3L = target: T2, ETV3L (Homo sapiens, UniProt Q6ZN32 1-361)
# T2 sequence: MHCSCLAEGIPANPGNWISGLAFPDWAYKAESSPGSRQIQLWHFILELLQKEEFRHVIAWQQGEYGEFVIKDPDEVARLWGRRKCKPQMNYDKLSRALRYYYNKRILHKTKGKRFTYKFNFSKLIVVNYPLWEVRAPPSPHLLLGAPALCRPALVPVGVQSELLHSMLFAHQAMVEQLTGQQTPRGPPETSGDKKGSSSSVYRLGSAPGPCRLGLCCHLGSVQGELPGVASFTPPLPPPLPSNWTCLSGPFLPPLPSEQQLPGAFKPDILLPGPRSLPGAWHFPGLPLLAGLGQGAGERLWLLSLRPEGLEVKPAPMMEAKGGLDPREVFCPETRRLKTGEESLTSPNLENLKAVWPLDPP
# Method in brief: as §1
# ETS2 = target: T3, ETS2 (Homo sapiens, UniProt P15036 1-469)
# T3 sequence: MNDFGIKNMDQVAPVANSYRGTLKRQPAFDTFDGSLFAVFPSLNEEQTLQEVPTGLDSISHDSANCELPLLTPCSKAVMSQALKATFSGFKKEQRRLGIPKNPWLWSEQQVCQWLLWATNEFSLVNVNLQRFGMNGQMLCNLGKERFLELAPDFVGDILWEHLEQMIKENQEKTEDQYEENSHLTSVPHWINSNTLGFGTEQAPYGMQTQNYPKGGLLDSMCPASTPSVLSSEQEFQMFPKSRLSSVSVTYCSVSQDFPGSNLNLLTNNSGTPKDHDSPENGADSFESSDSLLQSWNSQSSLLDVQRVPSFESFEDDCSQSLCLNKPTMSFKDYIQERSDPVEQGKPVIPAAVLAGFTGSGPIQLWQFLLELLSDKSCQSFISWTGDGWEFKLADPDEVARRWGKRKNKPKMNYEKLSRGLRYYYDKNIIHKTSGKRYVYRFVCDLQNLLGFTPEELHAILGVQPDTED
# Method in brief: as §1
# SPDEF = target: T4, SPDEF (Homo sapiens, UniProt O95238 1-335)
# T4 sequence: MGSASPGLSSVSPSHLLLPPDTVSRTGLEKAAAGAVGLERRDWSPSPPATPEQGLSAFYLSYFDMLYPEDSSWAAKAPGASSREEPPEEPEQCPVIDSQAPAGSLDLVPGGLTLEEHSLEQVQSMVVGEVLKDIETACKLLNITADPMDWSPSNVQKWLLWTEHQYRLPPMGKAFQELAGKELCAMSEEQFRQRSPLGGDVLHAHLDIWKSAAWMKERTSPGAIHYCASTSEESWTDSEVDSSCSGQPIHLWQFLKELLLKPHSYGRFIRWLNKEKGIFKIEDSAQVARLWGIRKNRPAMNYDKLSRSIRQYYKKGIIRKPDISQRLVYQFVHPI
# Method in brief: as §1
# ETV7 = target: T5, ETV7 (Homo sapiens, UniProt Q9Y603 1-341)
# T5 sequence: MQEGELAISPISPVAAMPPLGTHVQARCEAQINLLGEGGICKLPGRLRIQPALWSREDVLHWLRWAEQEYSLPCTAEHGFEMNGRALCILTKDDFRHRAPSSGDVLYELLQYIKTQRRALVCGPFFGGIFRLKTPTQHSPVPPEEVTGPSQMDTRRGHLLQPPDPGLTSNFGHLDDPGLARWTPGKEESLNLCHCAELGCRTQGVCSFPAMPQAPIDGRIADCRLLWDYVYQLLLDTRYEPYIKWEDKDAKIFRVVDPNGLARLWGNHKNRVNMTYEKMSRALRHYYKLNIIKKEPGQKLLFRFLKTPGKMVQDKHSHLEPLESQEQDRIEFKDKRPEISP
# Method in brief: as §1
# ELF5 = target: T6, ELF5 (Homo sapiens, UniProt Q9UKW6-2 1-255)
# T6 sequence: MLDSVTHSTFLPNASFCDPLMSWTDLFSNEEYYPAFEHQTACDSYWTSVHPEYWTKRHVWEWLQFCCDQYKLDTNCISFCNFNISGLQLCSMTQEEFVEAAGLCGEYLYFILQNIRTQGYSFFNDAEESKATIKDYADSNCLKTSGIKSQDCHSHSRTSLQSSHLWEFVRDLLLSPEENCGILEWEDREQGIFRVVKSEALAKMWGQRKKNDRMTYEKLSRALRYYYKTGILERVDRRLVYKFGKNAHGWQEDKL
# Method in brief: as §1
# ETV3 = target: T7, ETV3 (Homo sapiens, UniProt P41162-2 1-143)
# T7 sequence: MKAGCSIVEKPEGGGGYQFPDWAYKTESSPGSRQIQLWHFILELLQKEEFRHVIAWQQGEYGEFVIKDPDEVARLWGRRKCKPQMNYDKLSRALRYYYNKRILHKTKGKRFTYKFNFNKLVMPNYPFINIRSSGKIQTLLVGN
# Method in brief: as §1
# ETV6 = ETV6 (Homo sapiens, UniProt P41212 1-452)
# Chain of ETV6 (P41212 whole entry): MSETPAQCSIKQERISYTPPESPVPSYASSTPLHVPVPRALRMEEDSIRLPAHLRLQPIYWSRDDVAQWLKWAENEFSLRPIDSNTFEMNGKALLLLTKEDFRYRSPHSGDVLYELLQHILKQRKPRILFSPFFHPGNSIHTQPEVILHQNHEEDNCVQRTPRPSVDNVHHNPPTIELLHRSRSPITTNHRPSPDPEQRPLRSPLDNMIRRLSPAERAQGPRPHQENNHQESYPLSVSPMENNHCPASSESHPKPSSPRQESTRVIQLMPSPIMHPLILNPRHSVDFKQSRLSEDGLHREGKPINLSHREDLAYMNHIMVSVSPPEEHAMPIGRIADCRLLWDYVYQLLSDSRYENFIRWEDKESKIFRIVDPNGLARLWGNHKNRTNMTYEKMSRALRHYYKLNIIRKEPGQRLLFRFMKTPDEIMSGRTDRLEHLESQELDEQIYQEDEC
# Method in brief: as §1
Sequence,binding signal (ERF),binding signal (ETV3L),binding signal (ETS2),binding signal (SPDEF),binding signal (ETV7),binding signal (ELF5),binding signal (ETV3),binding signal (ETV6)
TACTTG,"1.39 fold enrichment (6-mer frequency, TF over GST control)","1.45 fold enrichment (6-mer frequency, TF over GST control)","1.24 fold enrichment (6-mer frequency, TF over GST control)","1.21 fold enrichment (6-mer frequency, TF over GST control)","1.34 fold enrichment (6-mer frequency, TF over GST control)","1.35 fold enrichment (6-mer frequency, TF over GST control)","1.34 fold enrichment (6-mer frequency, TF over GST control)","1.24 fold enrichment (6-mer frequency, TF over GST control)"
TGAATA,"1.16 fold enrichment (6-mer frequency, TF over GST control)","1.11 fold enrichment (6-mer frequency, TF over GST control)","1.05 fold enrichment (6-mer frequency, TF over GST control)","1.09 fold enrichment (6-mer frequency, TF over GST control)","1.05 fold enrichment (6-mer frequency, TF over GST control)","1.07 fold enrichment (6-mer frequency, TF over GST control)","1.14 fold enrichment (6-mer frequency, TF over GST control)","1.08 fold enrichment (6-mer frequency, TF over GST control)"
CTTTGG,"1.19 fold enrichment (6-mer frequency, TF over GST control)","1.18 fold enrichment (6-mer frequency, TF over GST control)","1.13 fold enrichment (6-mer frequency, TF over GST control)","1.09 fold enrichment (6-mer frequency, TF over GST control)","1.26 fold enrichment (6-mer frequency, TF over GST control)","1.09 fold enrichment (6-mer frequency, TF over GST control)","1.22 fold enrichment (6-mer frequency, TF over GST control)","1.14 fold enrichment (6-mer frequency, TF over GST control)"
CGTTAA,"1.06 fold enrichment (6-mer frequency, TF over GST control)","1.18 fold enrichment (6-mer frequency, TF over GST control)","1.12 fold enrichment (6-mer frequency, TF over GST control)","1.1 fold enrichment (6-mer frequency, TF over GST control)","1.12 fold enrichment (6-mer frequency, TF over GST control)","1.19 fold enrichment (6-mer frequency, TF over GST control)","1.21 fold enrichment (6-mer frequency, TF over GST control)","1.16 fold enrichment (6-mer frequency, TF over GST control)"
ATTACA,"1.16 fold enrichment (6-mer frequency, TF over GST control)","1.1 fold enrichment (6-mer frequency, TF over GST control)","1.11 fold enrichment (6-mer frequency, TF over GST control)","1.18 fold enrichment (6-mer frequency, TF over GST control)","1.08 fold enrichment (6-mer frequency, TF over GST control)","1.08 fold enrichment (6-mer frequency, TF over GST control)","1.04 fold enrichment (6-mer frequency, TF over GST control)","1.15 fold enrichment (6-mer frequency, TF over GST control)"
ACTACT,"1.33 fold enrichment (6-mer frequency, TF over GST control)","1.37 fold enrichment (6-mer frequency, TF over GST control)","1.25 fold enrichment (6-mer frequency, TF over GST control)","1.15 fold enrichment (6-mer frequency, TF over GST control)","1.35 fold enrichment (6-mer frequency, TF over GST control)","1.34 fold enrichment (6-mer frequency, TF over GST control)","1.13 fold enrichment (6-mer frequency, TF over GST control)","1.27 fold enrichment (6-mer frequency, TF over GST control)"
ATAACC,"1.08 fold enrichment (6-mer frequency, TF over GST control)","1.18 fold enrichment (6-mer frequency, TF over GST control)","1.21 fold enrichment (6-mer frequency, TF over GST control)","1.22 fold enrichment (6-mer frequency, TF over GST control)","1.25 fold enrichment (6-mer frequency, TF over GST control)","1.16 fold enrichment (6-mer frequency, TF over GST control)","1.15 fold enrichment (6-mer frequency, TF over GST control)","1.17 fold enrichment (6-mer frequency, TF over GST control)"
GTTATT,"1.12 fold enrichment (6-mer frequency, TF over GST control)","1.13 fold enrichment (6-mer frequency, TF over GST control)","1.14 fold enrichment (6-mer frequency, TF over GST control)","1.04 fold enrichment (6-mer frequency, TF over GST control)","1.29 fold enrichment (6-mer frequency, TF over GST control)","1.21 fold enrichment (6-mer frequency, TF over GST control)","1.2 fold enrichment (6-mer frequency, TF over GST control)","1.2 fold enrichment (6-mer frequency, TF over GST control)"
ACGCCT,"1.15 fold enrichment (6-mer frequency, TF over GST control)","1.31 fold enrichment (6-mer frequency, TF over GST control)","1.17 fold enrichment (6-mer frequency, TF over GST control)","1.12 fold enrichment (6-mer frequency, TF over GST control)","1.01 fold enrichment (6-mer frequency, TF over GST control)","1.09 fold enrichment (6-mer frequency, TF over GST control)","1.19 fold enrichment (6-mer frequency, TF over GST control)","1.3 fold enrichment (6-mer frequency, TF over GST control)"
TGCTCG,"1.38 fold enrichment (6-mer frequency, TF over GST control)","1.46 fold enrichment (6-mer frequency, TF over GST control)","1.29 fold enrichment (6-mer frequency, TF over GST control)","1.07 fold enrichment (6-mer frequency, TF over GST control)","1.18 fold enrichment (6-mer frequency, TF over GST control)","1.18 fold enrichment (6-mer frequency, TF over GST control)","1.3 fold enrichment (6-mer frequency, TF over GST control)","1.31 fold enrichment (6-mer frequency, TF over GST control)"
GCTCCA,"1.26 fold enrichment (6-mer frequency, TF over GST control)","1.26 fold enrichment (6-mer frequency, TF over GST control)","1.21 fold enrichment (6-mer frequency, TF over GST control)","1.19 fold enrichment (6-mer frequency, TF over GST control)","1.19 fold enrichment (6-mer frequency, TF over GST control)","1.09 fold enrichment (6-mer frequency, TF over GST control)","1.14 fold enrichment (6-mer frequency, TF over GST control)","1.1 fold enrichment (6-mer frequency, TF over GST control)"
ATAATC,"1.2 fold enrichment (6-mer frequency, TF over GST control)","1.16 fold enrichment (6-mer frequency, TF over GST control)","1.16 fold enrichment (6-mer frequency, TF over GST control)","1.17 fold enrichment (6-mer frequency, TF over GST control)","1.14 fold enrichment (6-mer frequency, TF over GST control)","1.13 fold enrichment (6-mer frequency, TF over GST control)","1.15 fold enrichment (6-mer frequency, TF over GST control)","1.19 fold enrichment (6-mer frequency, TF over GST control)"
GCACTT,"1.61 fold enrichment (6-mer frequency, TF over GST control)","1.84 fold enrichment (6-mer frequency, TF over GST control)","1.76 fold enrichment (6-mer frequency, TF over GST control)","1.91 fold enrichment (6-mer frequency, TF over GST control)","1.92 fold enrichment (6-mer frequency, TF over GST control)","1.88 fold enrichment (6-mer frequency, TF over GST control)","1.94 fold enrichment (6-mer frequency, TF over GST control)","2 fold enrichment (6-mer frequency, TF over GST control)"
CTGCTG,"1.08 fold enrichment (6-mer frequency, TF over GST control)","1.3 fold enrichment (6-mer frequency, TF over GST control)","1.36 fold enrichment (6-mer frequency, TF over GST control)","1.26 fold enrichment (6-mer frequency, TF over GST control)","1.13 fold enrichment (6-mer frequency, TF over GST control)","1.27 fold enrichment (6-mer frequency, TF over GST control)","1.27 fold enrichment (6-mer frequency, TF over GST control)","1.22 fold enrichment (6-mer frequency, TF over GST control)"
CCTTAG,"1.22 fold enrichment (6-mer frequency, TF over GST control)","1.26 fold enrichment (6-mer frequency, TF over GST control)","1.27 fold enrichment (6-mer frequency, TF over GST control)","1.24 fold enrichment (6-mer frequency, TF over GST control)","1.21 fold enrichment (6-mer frequency, TF over GST control)","1.29 fold enrichment (6-mer frequency, TF over GST control)","1.27 fold enrichment (6-mer frequency, TF over GST control)","1.23 fold enrichment (6-mer frequency, TF over GST control)"
